# Data published in PubChem BioAssay AID1159580 (chemical genetic matrix, 2015).
# About 2,000 (36%) of roughly 5,500 compounds were called active. Inconclusive results (about 18%) are left out. This is one part of the list. Values without a mark were called inactive. No stated cut-off is given here; in the data, active means normalized growth mostly below about 0.91 (no sharp cut-off); inconclusive means no clear call, values can overlap the other calls; inactive means mostly above about 0.92.
# Test: chemical genetic growth profiling, strain panel (AID 1159580);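 further: tested at 20 µM; growth read once vehicle control cultures reached saturation at 30 °C; 1 = growth at the plate median or of vehicle wells; lower values mean less growth of the strain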
# Conditions: growth OD
compound,measurement,setting,value
CC[C@@]1(O)C[C@H](O[C@H]2C[C@H](N(C)C)[C@H](O)[C@H](C)O2)c2c(cc3c(c2O)C(=O)c2c(O)cccc2C3=O)[C@H]1C(=O)OC,normalized growth,"S. cerevisiae deletion strains, locus YKL068W, active compounds read low",0.965
same,normalized growth,"S. cerevisiae deletion strains, locus YKL085W, strain MDH1 (second series), active compounds read low",0.914 (active)
same,normalized growth,"S. cerevisiae deletion strains, locus YKL085W, strain MDH1, active compounds read low",0.914 (active)
same,normalized growth,"S. cerevisiae deletion strains, locus YKL160W, strain elf1, active compounds read low",0.873 (active)
same,normalized growth,"S. cerevisiae deletion strains, locus YKL190W, strain CNB1, active compounds read low",0.876 (active)
same,normalized growth,"S. cerevisiae deletion strains, locus YKR001C, strain vps1, active compounds read low",0.639 (active)
same,normalized growth,"S. cerevisiae deletion strains, locus YKR026C, strain gcn3, active compounds read low",0.945
same,normalized growth,"S. cerevisiae deletion strains, locus YKR091W, strain srl3, active compounds read low",0.945
same,normalized growth,"S. cerevisiae deletion strains, locus YLL001W, strain dnm1, active compounds read low",0.869 (active)
same,normalized growth,"S. cerevisiae deletion strains, locus YLL026W, active compounds read low",0.908 (active)
same,normalized growth,"S. cerevisiae deletion strains, locus YLL041C, strain sdh2, active compounds read low",0.944
same,normalized growth,"S. cerevisiae deletion strains, locus YLR027C, strain aat2, active compounds read low",0.877 (active)
same,normalized growth,"S. cerevisiae deletion strains, locus YLR039C, strain RIC1, active compounds read low",0.491 (active)
same,normalized growth,"S. cerevisiae deletion strains, locus YLR058C, strain SHM2, active compounds read low",0.89 (active)
same,normalized growth,"S. cerevisiae deletion strains, locus YLR102C, strain apc9, active compounds read low",0.901 (active)
same,normalized growth,"S. cerevisiae deletion strains, locus YLR113W, strain HOG1, active compounds read low",1.02
same,normalized growth,"S. cerevisiae deletion strains, locus YLR221C, strain rsa3, active compounds read low",0.855 (active)
same,normalized growth,"S. cerevisiae deletion strains, locus YLR258W, strain gsy2, active compounds read low",0.929
same,normalized growth,"S. cerevisiae deletion strains, locus YLR262C, strain YPT6 (second series), active compounds read low",0.649 (active)
same,normalized growth,"S. cerevisiae deletion strains, locus YLR262C, strain YPT6, active compounds read low",0.462 (active)
same,normalized growth,"S. cerevisiae deletion strains, locus YLR268W, strain sec22, active compounds read low",0.691 (active)
same,normalized growth,"S. cerevisiae deletion strains, locus YLR320W, strain mms22, active compounds read low",0.245 (active)
same,normalized growth,"S. cerevisiae deletion strains, locus YLR330W, strain CHS5, active compounds read low",0.873 (active)
same,normalized growth,"S. cerevisiae deletion strains, locus YLR342W, strain FKS1 (second series), active compounds read low",0.769 (active)
same,normalized growth,"S. cerevisiae deletion strains, locus YLR342W, strain FKS1, active compounds read low",0.862 (active)
same,normalized growth,"S. cerevisiae deletion strains, locus YLR357W, strain rsc2, active compounds read low",0.939
same,normalized growth,"S. cerevisiae deletion strains, locus YLR370C, strain arc18, active compounds read low",0.899 (active)
same,normalized growth,"S. cerevisiae deletion strains, locus YLR371W, strain rom2, active compounds read low",0.846 (active)
same,normalized growth,"S. cerevisiae deletion strains, locus YLR384C, strain iki3, active compounds read low",0.93
same,normalized growth,"S. cerevisiae deletion strains, locus YLR418C, strain cdc73, active compounds read low",0.69 (active)
same,normalized growth,"S. cerevisiae deletion strains, locus YML016C, strain PPZ1, active compounds read low",0.929
same,normalized growth,"S. cerevisiae deletion strains, locus YML032C, strain rad52, active compounds read low",0.241 (active)
same,normalized growth,"S. cerevisiae deletion strains, locus YML120C, strain ndi1, active compounds read low",0.912 (active)
same,normalized growth,"S. cerevisiae deletion strains, locus YML124C, strain tub3, active compounds read low",0.9 (active)
same,normalized growth,"S. cerevisiae deletion strains, locus YMR058W, strain fet3, active compounds read low",0.818 (active)
same,normalized growth,"S. cerevisiae deletion strains, locus YMR078C, strain ctf18, active compounds read low",0.724 (active)
same,normalized growth,"S. cerevisiae deletion strains, locus YMR125W, strain sto1, active compounds read low",1.05
same,normalized growth,"S. cerevisiae deletion strains, locus YMR129W, active compounds read low",0.921 (active)
same,normalized growth,"S. cerevisiae deletion strains, locus YMR205C, strain PFK2, active compounds read low",0.779 (active)
same,normalized growth,"S. cerevisiae deletion strains, locus YMR223W, strain ubp8, active compounds read low",0.838 (active)
same,normalized growth,"S. cerevisiae deletion strains, locus YMR231W, strain pep5, active compounds read low",0.918 (active)
same,normalized growth,"S. cerevisiae deletion strains, locus YMR263W, strain SAP30, active compounds read low",0.92
same,normalized growth,"S. cerevisiae deletion strains, locus YMR307W, strain GAS1, active compounds read low",0.601
same,normalized growth,"S. cerevisiae deletion strains, locus YNL067W, strain RPL9B, active compounds read low",0.824 (active)
same,normalized growth,"S. cerevisiae deletion strains, locus YNL071W, strain lat1, active compounds read low",0.815 (active)
same,normalized growth,"S. cerevisiae deletion strains, locus YNL153C, strain GIM3, active compounds read low",0.94
same,normalized growth,"S. cerevisiae deletion strains, locus YNL183C, strain NPR1, active compounds read low",0.926
same,normalized growth,"S. cerevisiae deletion strains, locus YNL209W, strain ssb2, active compounds read low",0.871 (active)
same,normalized growth,"S. cerevisiae deletion strains, locus YNL233W, strain BNI4, active compounds read low",0.861 (active)
same,normalized growth,"S. cerevisiae deletion strains, locus YNL248C, strain rpa49, active compounds read low",0.309 (active)
same,normalized growth,"S. cerevisiae deletion strains, locus YNL250W, strain rad50, active compounds read low",0.559 (active)
same,normalized growth,"S. cerevisiae deletion strains, locus YNL271C, strain bni1, active compounds read low",0.916 (active)
same,normalized growth,"S. cerevisiae deletion strains, locus YNL298W, strain CLA4, active compounds read low",0.898 (active)
same,normalized growth,"S. cerevisiae deletion strains, locus YNL307C, strain MCK1, active compounds read low",0.864 (active)
same,normalized growth,"S. cerevisiae deletion strains, locus YNL322C, strain KRE1 (second series), active compounds read low",0.922
same,normalized growth,"S. cerevisiae deletion strains, locus YNL322C, strain KRE1, active compounds read low",0.893 (active)
same,normalized growth,"S. cerevisiae deletion strains, locus YNR049C, strain mso1, active compounds read low",0.946
same,normalized growth,"S. cerevisiae deletion strains, locus YNR052C, strain pop2, active compounds read low",0.65 (active)
same,normalized growth,"S. cerevisiae deletion strains, locus YOL006C, strain TOP1, active compounds read low",0.198 (active)
same,normalized growth,"S. cerevisiae deletion strains, locus YOL012C, strain htz1",0.351
same,normalized growth,"S. cerevisiae deletion strains, locus YOL147C, strain pex11, active compounds read low",0.837 (active)
same,normalized growth,"S. cerevisiae deletion strains, locus YOR001W, strain rrp6, active compounds read low",0.934
same,normalized growth,"S. cerevisiae deletion strains, locus YOR061W, strain CKA2, active compounds read low",0.89
same,normalized growth,"S. cerevisiae deletion strains, locus YOR069W, strain VPS5, active compounds read low",0.895 (active)
same,normalized growth,"S. cerevisiae deletion strains, locus YOR070C, strain gyp1, active compounds read low",0.898 (active)
same,normalized growth,"S. cerevisiae deletion strains, locus YOR080W, strain dia2, active compounds read low",0.97
same,normalized growth,"S. cerevisiae deletion strains, locus YOR083W, strain WHI5, active compounds read low",0.81 (active)
same,normalized growth,"S. cerevisiae deletion strains, locus YOR106W, strain vam3, active compounds read low",0.672 (active)
same,normalized growth,"S. cerevisiae deletion strains, locus YOR136W, strain idh2, active compounds read low",0.894 (active)
same,normalized growth,"S. cerevisiae deletion strains, locus YOR144C, strain elg1, active compounds read low",0.857 (active)
same,normalized growth,"S. cerevisiae deletion strains, locus YOR184W, strain ser1, active compounds read low",0.591 (active)
same,normalized growth,"S. cerevisiae deletion strains, locus YOR231W, strain MKK1, active compounds read low",0.994
same,normalized growth,"S. cerevisiae deletion strains, locus YOR265W, strain rbl2, active compounds read low",0.917 (active)
same,normalized growth,"S. cerevisiae deletion strains, locus YOR270C, strain vph1, active compounds read low",0.39 (active)
same,normalized growth,"S. cerevisiae deletion strains, locus YOR290C, strain snf2, active compounds read low",0.932
same,normalized growth,"S. cerevisiae deletion strains, locus YOR316C, strain cot1, active compounds read low",0.915 (active)
same,normalized growth,"S. cerevisiae deletion strains, locus YPL051W, strain arl3, active compounds read low",0.785 (active)
same,normalized growth,"S. cerevisiae deletion strains, locus YPL055C, strain LGE1, active compounds read low",0.744 (active)
same,normalized growth,"S. cerevisiae deletion strains, locus YPL078C, strain atp4, active compounds read low",0.961
same,normalized growth,"S. cerevisiae deletion strains, locus YPL106C, strain sse1, active compounds read low",1.04
same,normalized growth,"S. cerevisiae deletion strains, locus YPL240C, strain hsp82, active compounds read low",0.92 (active)
same,normalized growth,"S. cerevisiae deletion strains, locus YPL241C, strain CIN2, active compounds read low",0.929 (active)
same,normalized growth,"S. cerevisiae deletion strains, locus YPL256C, strain CLN2, active compounds read low",0.963
same,normalized growth,"S. cerevisiae deletion strains, locus YPR119W, strain clb2, active compounds read low",0.901 (active)
same,normalized growth,"S. cerevisiae deletion strains, locus YPR141C, strain kar3, active compounds read low",0.935
same,normalized growth,"S. cerevisiae deletion strains, locus YPR163C, strain tif3, active compounds read low",0.783 (active)
same,normalized growth,"S. cerevisiae deletion strains, locus YPR167C, strain met16, active compounds read low",0.882 (active)
same,normalized growth,"S. cerevisiae deletion strains, strain wtn01, active compounds read low",0.759 (active)
same,normalized growth,"S. cerevisiae strains, strain wild type, active compounds read low",0.841 (active)
